Data published in the supplement of paper PMC11417369.
In all, about 25,000 sequences were measured (“ln(normalized median fluorescence intensity)”: median about 9.7, highest 2% from about 11 on). This excerpt belongs to a sample that is enriched for the highest values.

tested on: PfAP2-HC AP2 domain (GST-tagged); test: gcPBM binding intensity (ln(normalized median fluorescence intensity)); higher = stronger DNA binding
Method in brief: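 The binding buffer was 1× PBS containing 1% milk, 0.2 mg/ml BSA, 0.5% salmon testes DNA and 0.03% Triton X-100. In it, GST-tagged P. falciparum DNA-binding domains expressed in E. coli were applied for 1 h to an Agilent 4 × 180k array of primer-extended double-stranded 36-bp intergenic genomic probes plus negative controls. Binding intensity, read with Alexa488 anti-GST antibody and a 488 nm scan, is the highest Masliner-normalised natural-log median intensity across replicate spots of either probe orientation.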

Sequence | gcPBM binding intensity (ln)
ATATTAAGTTTTATTACACACTCTCAATTTTTATTT [CACACA_site4206] | 9.87
AAAATTCATAAATACACACACGCACATATATATATA [CACACA_site4227] | 10.2
CAACATTCGTATATCACACATTTGCATGTTGTCAAT [CACACA_site4470] | 9.78
TATATATATATTTATACACACACATATATTTATATA [CACACA_site8054] | 10.1
TATATATACATATACACACACACACCCATATATATA [CACACA_site2246] | 11.1
AGTAAGAGGCATTAAGCATGCATATTATTATAAGCA [TGCATGCA_site237] | 9.85
CAAGAAAAGAAACACACACACATATATATATATATA [CACACA_site3881] | 11.2
ACATCAAGCAGACACACACACACACCCACCCACCCA [CACACA_site8012] | 11.5
ATCAAAAGAAAACACACACACATACATATATATATA [CACACA_site3795] | 11.1
AAAAAAAAAAAACACACACACACACTAATATATAAA [CACACA_site8302] | 10.9
TATATATAGAAACACACACACATATATATATATATT [CACACA_site4115] | 10.5
TCCCAATTTATTATGTGTACTTATTATATACATATA [XGTACX_site4033] | 9.72
CACACCACCAACAAAAGTACATACATATATATATAT [XGTACX_site5781] | 9.82
TATATAAATAAACACACACACACCTTATAATTATTA [CACACA_site9345] | 10.5
AGCACCCACCAACACACACACACACCCACCCACCGA [CACACA_site368] | 11.2
TATAAATAAATATACACACACACATATAAATATGTA [CACACA_site6504] | 10.4
TTAAACAATTTAGACATACACACAAAAATAATATTA [CACACA_site385] | 9.87
CTTATATTAAAACACACACACGCACAAAACAGAAAT [CACACA_site1462] | 11
CACCCACCCAGACACACACACACAAAAAAAAAAAGA [CACACA_site499] | 11.2
GTAATATGTATCCATACACACATACAGTTTATTTGC [CACACA_site6540] | 9.96
AAAAAAAATATCTATGCATGTAATATTATGATATTG [TGCATGCA_site546] | 9.58
CATACACAAGAAAATTCACACACACCCATATATATA [CACACA_site9288] | 11.3
CAGGCACTAATAAACACACACATATAAATATAAATA [CACACA_site6320] | 10.1

Sequence | gcPBM binding intensity (ln)
TTTTTCAGATCCTATATAGTATCATATAAATTCCAT [CACACA_negctrl_site56] | 9.39
AAAGGATGTAATATAAACATATATATGTATATATAT [TGCATGCA_negctrl_site347] | 9.79
ATATAATGACAAGTATAAGTATCACAAAGAAATAAA [CACACA_negctrl_site1403] | 9.79
TATTTTTATTTTCCTTCACACATTTTTTATATTTTT [CACACA_site5830] | 9.83
TAAAATTTTTTTGTTTGTACATATATATATATAATA [XGTACX_site5609] | 9.53
TTATACACAAAAAAAAAAATATATATATATATATAT [XGTACX_negctrl_site5] | 9.49
TATTTTGTTCTTTCCACACACAAATACAGATATTGT [CACACA_site6097] | 10.1
AATATAATATAATGCACACATAAAAAAAAAATCAAA [CACACA_site122] | 9.89
ATATAACAGAAACACACACACATATATATATATTAT [CACACA_site4140] | 11.3
AATGGAAAAATAGGCACACACACATATATACATATA [CACACA_site1298] | 10.6
GGTATATTAAAATAGGTGCATAAAACTAAGAGAAAA [GTGCAC_site9781] | 9.73
CAAAATATATATACCACACACACATACCTCTATTTG [CACACA_site1853] | 10.4
TAAAATAACTCACAAAGTACAAAAATAAGCATATGA [XGTACX_site7046] | 9.79
TAAAATATATAAAACTGTACATTTTAAAGGCACAAC [XGTACX_site8342] | 9.98
ACAAAAAAAAAAAAAATACACACACATAAAAAAAAA [TGCATGCA_negctrl_site333] | 10.2
TTATTCTTTTAATATACACACTTTGTCTTTTCGCGC [CACACA_site5525] | 9.9
TATTAATTATTATGACATACATATCAGTTATTAAAA [CACACA_negctrl_site600] | 9.35
ATAAAACAAAGACACACACACATACACAAAAAAAAA [CACACA_site7752] | 10.5
TATATATATGGACACACACACACATATATATATATA [CACACA_site6121] | 11.3
GAGATAAAATAAAACACACACATATATTTATATAAC [CACACA_site7098] | 10.9
TATATATAGAAACACACACACACACCCAAGCGTAGC [CACACA_site63] | 10.6
TATATACATATATACACACACATATATATATATATA [CACACA_site2805] | 10.1
GAAATAAGTTAAAATAGTACGTAGTGTTCCTTAAGT [XGTACX_site6557] | 9.81
